Inconclusive results are not listed. Unmarked numbers belong to inactive results. The source made the active and inactive calls. Calls come from the whole dose curve; as a rule, active = well fitted cell-killing curve with a large enough effect; inconclusive = small, poorly fitted or top-dose-only effect, or effect the other way; inactive = no such curve, though single readings can be large or run the other way.
% is set by controls: 0 for no effect and ±100 for the full control effect; potency is the fitted concentration of half-maximal effect.

The assay relates to Hek293T. Put plainly: Confirmatory qHTS for gynecologic anti-cancer compounds from libraries of approved drugs and bioactive compounds. Note: nearly all actives have a fitted effect of over 55% in size. The conditions noted are these: gynecologic cancer cell panel viability, ATPlite luminescence, 48 h; series mostly up to 57.6 µM. In a few lines:
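ATPlite luminescence read-out of cell viability; IC50 from 11-point 1:3 titrations, 57.5 uM to 0.977 nM, 48 h compound exposure at 37 C, 5% CO2. Cells seeded at 1,000/well 16 h before dosing.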
(In general: Quantitative high-throughput screening tests each substance at several concentrations.)
Turning to `CC[C@@]1(O)C(=O)OCc2c1cc1n(c2=O)Cc2cc3c(CN(C)C)c(O)ccc3nc2-1`, the Potency is 3.43 µM (active). Take `CS(=O)(=O)c1ccc(-c2cnc(N)c(C(=O)Nc3ccccc3)n2)cc1`: the Potency result was “inactive”. Regarding `COc1cc2c(Nc3ccc(NC(=O)c4ccccc4)cc3)ncnc2cc1OCCCN1CCOCC1`, the Potency is 24.3 µM (active).

Take `CN(C)C(CCOc1cccc2ccccc12)c1ccccc1` (stereo unspecified): the Potency result is “inactive”. Still for that read-out and setting: under `CC[C@@]1(O)C(=O)OCc2c1cc1n(c2=O)Cc2cc3cc(O)ccc3nc2-1` stands 0.385 µM (active). With `COc1cccc2c1C(=O)c1c(O)c3c(c(O)c1C2=O)C[C@@](O)(C(=O)CO)C[C@@H]3O[C@H]1C[C@H](N)[C@H](O)[C@H](C)O1`, the Potency is 3.85 µM (active).

Turning to `COc1ccc2c(c1OC)C(=O)O[C@@H]2[C@H]1c2c(cc3c(c2OC)OCO3)CCN1C`, the Potency result was “inactive”.

Regarding `C1CCC(C(CC2CCCCN2)C2CCCCC2)CC1` (stereo unspecified), the Potency is 27.3 µM (active).

As to `CCN1CCN(Cc2ccc(-c3cc4c(NC(C)c5ccccc5)ncnc4[nH]3)cc2)CC1` (stereo unspecified), the Potency was 27.3 µM (active). As for `O=C(c1ccc(/C=C/c2n[nH]c3ccccc23)cc1)N1CCNCC1`, the Potency is 21.7 µM (active). As for `Nc1ccc(-c2ccc3ncc4ccc(=O)n(-c5cccc(C(F)(F)F)c5)c4c3c2)cn1`, the Potency is 0.0544 µM (active). Turning to `O=c1[nH]c(=O)n([C@H]2C[C@H](O)[C@@H](CO)O2)cc1F`, the Potency is 1.37 µM (active). Consider `CCOc1cc2ncc(C#N)c(Nc3ccc(F)c(Cl)c3)c2cc1NC(=O)/C=C/CN(C)C`, for which the Potency was 15.3 µM (active). As to `Cn1cc(-c2[nH]c3cc(NC(=O)[C@H](N)C4CCCCC4)cc4c3c2C=NNC4=O)cn1`, the Potency is 0.432 µM (active). For the compound `CN1CCCC(n2nc(Cc3ccc(Cl)cc3)c3ccccc3c2=O)CC1` (stereo unspecified), the Potency was 17.2 µM (active). As for `COc1cc(N2CCC(N3CCN(C)CC3)CC2)ccc1Nc1ncnc(Nc2ccccc2S(=O)(=O)C(C)C)n1`, the Potency is 21.7 µM (active).

On to `CCCC(Nc1nc(-c2ccc(NC(=O)NCC)c(OC)c2)ncc1C)c1cccnc1` (stereo unspecified), for which the Potency result was “inactive”. Still for that read-out and setting: the value for `COc1cc2c(c(OC)c1OC)-c1ccc(OC)c(=O)cc1[C@@H](NC(C)=O)CC2` was “inactive”.

For `CO[C@@]12[C@H](COC(N)=O)C3=C(C(=O)C(C)=C(N)C3=O)N1C[C@@H]1N[C@@H]12`, the Potency result was “inactive”. With `C[C@@H](Oc1cc(-c2cnn(C3CCNCC3)c2)cnc1N)c1c(Cl)ccc(F)c1Cl`, the Potency is 21.7 µM (active).

`CCS(=O)(=O)N1CCN(c2ccc(Nc3ncc(C(N)=O)c(NC4CC4)n3)cc2)CC1`: the Potency was 17.2 µM (active).

On to `COc1cc2c(NC3CCN(C(C)C)CC3)nc(C3CCCCC3)nc2cc1OCCCN1CCCC1`, for which the Potency was 9.68 µM (active). Consider `CC[C@@]1(O)C(=O)OCc2c1cc1n(c2=O)Cc2c-1nc1ccccc1c2/C=N/OC(C)(C)C`, for which the Potency is 0.172 µM (active).

As for `COc1ccc(-c2nc3ccc(C4=NNC(=O)CC4C)cc3[nH]2)cc1` (stereo unspecified), the Potency is 2.17 µM (active). Regarding `Cc1ccc(C(=O)Nc2cccc(C(F)(F)F)c2)cc1-c1ccc2nc(NCCN3CCOCC3)ncc2c1`, the Potency was 19.3 µM (active). As to `Cc1ccc(C(=O)Nc2ccc(Oc3cc4cnn(C)c4cc3-c3cn[nH]c3)c(F)c2)c(=O)n1-c1ccc(F)cc1`, the Potency was 1.93 µM (active). As for `CS(=O)(=O)c1ccc(C(=O)Nc2ccc(Cl)c(-c3ccccn3)c2)c(Cl)c1`, the Potency result is “inactive”. Regarding `COC(C(=O)N1Cc2[nH]nc(NC(=O)c3ccc(N4CCN(C)CC4)cc3)c2C1)c1ccccc1` (stereo unspecified), the Potency result is “inactive”. Consider `CC1=C(CO)C(=O)O[C@@H]([C@@H](C)[C@H]2CC[C@H]3[C@@H]4C[C@H]5O[C@]56[C@@H](O)C=CC(=O)[C@]6(C)[C@H]4CC[C@]23C)C1`, for which the Potency is 2.37 µM (active). Regarding `O=C(/C=C/c1cccc(S(=O)(=O)Nc2ccccc2)c1)NO`, the Potency is 1.88 µM (active). The same measure, in the same setting: the value for `C[C@@]1(C(=O)Nc2ccc(F)nc2)CCCN1c1nc(Nc2cc(C3CC3)[nH]n2)c2cccn2n1` was “inactive”; that for `COc1cc2nccc(Oc3ccc(NC(=O)Nc4cc(C)on4)c(Cl)c3)c2cc1OC` was “inactive”.

Consider `O=C1c2c(O)ccc(O)c2C(=O)c2c(NCCNCCO)ccc(NCCNCCO)c21`, for which the Potency is 0.863 µM (active). On to `CCCCc1oc2ccccc2c1C(=O)c1cc(I)c(OCCN(CC)CC)c(I)c1`, for which the Potency was 79.4 µM (active). For `CN1CCN(Cc2ccc(NC(=O)Nc3ccc(Oc4cc(NC(=O)C5CC5)ncn4)cc3)cc2C(F)(F)F)CC1`, the Potency was 7.69 µM (active). Turning to `CC(=O)O[C@H]1C(=O)[C@@]2(C)[C@H]([C@H](OC(=O)c3ccccc3)[C@]3(O)C[C@H](OC(=O)[C@H](O)[C@@H](NC(=O)c4ccccc4)c4ccccc4)C(C)=C1C3(C)C)[C@]1(OC(C)=O)CO[C@@H]1C[C@@H]2O`, the activity change, negative = viability loss was 4.91% [at 10.7 µM].

For the origin of these results see PubChem BioAssay AID1345085 (National Center for Advancing Translational Sciences (NCATS), 2018).
